BJeLR lethal – MLPCN primary cell-based screen for lethality selective to Ras in HRASV12 cells. BJeLR (HRASV12) viability, CellTiter-Glo ATP luminescence, 48 h. inhibition, % (concentration not given with the values). hit rate 0.17% among 300,000; in the data active means inhibition above about 50%; inconclusive means no clear call, values can overlap the other calls
PfHsp40 yeast – rescue of yeast from PfHsp40 toxicity, primary screen, S. cerevisiae, ATP luminescence. S. cerevisiae expressing PfHsp40, growth rescue. growth rescue, % at 12.5 µM. hit rate 0.68% among 340,000; in the data active means growth rescue above about 28%, passing the limit was not always enough; inconclusive means no clear call, values can overlap the other calls;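 further: yeast W303a lacking pdr1 and pdr3 grown in galactose medium; growth measured after three days at 30 °C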
Y pestis TopoI – Yersinia pestis topoisomerase I inhibitors, primary screen, biochemical, cleavage product accumulation, plate reader, single point; Y. pestis Topo-I cleavage product accumulation; DNA topoisomerase I (Yersinia pestis CO92); activity, % at 10 µM; hit rate 0.064% among 360,000; in the data active means activity above about 50%, passing the limit was not always enough; inconclusive means no clear call, values can overlap the other calls
PrP 5UTR inh – inhibition of PrP 5' UTR reporter expression; cell-based PrP 5' UTR mRNA reporter, plate reader; inhibition, % (no concentration beside the values); hit rate 0.35% among 340,000; AID 488862, 2010; in the data active means inhibition above about 52%; further: 0 = median of the neutral control wells
PrPC surface inh – inhibitors of human cell surface prion protein PrPC, primary screen, cell-based, TR-FRET; Major prion protein (Homo sapiens), P04156; TR-FRET read-out; inhibition, % at 13.8 µM; hit rate 0.43% among 370,000; in the data active means inhibition above about 24%; further: 0% = median of the test wells and 100% = reference compound wells
PriA SSB inh – inhibitors of Klebsiella pneumoniae PriA binding to SSB C-terminal tail, primary screen, biochemical, AlphaScreen; AlphaScreen SSBct-PriA binding, biotinylated peptide; inhibition, % at 33 µM; PriA–SSB C-terminal tail interaction (Klebsiella pneumoniae); AID 1272365, 2023; hit rate 0.6% among 430,000; in the data active means inhibition mostly above about 37%, no sharp cut-off; inactive means mostly below about 20%;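 further: plate controls were negative control peptide for no effect and reference peptide for full effect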
Starred values were filed as active, the others as inactive; i = inactive; ? = inconclusive; · = no result given; ! = not active in a repeat. An excerpt weighted towards active compounds, which were near 1.7% of everything screened.

SMILES	BJeLR lethal	PfHsp40 yeast	Y pestis TopoI	PrP 5UTR inh	PrPC surface inh	PriA SSB inh
O=C(Nc1ccc(Cl)c(Cl)c1)N1CCC(Cn2cccn2)CC1	·	·	·	·	·	-14
CCOC(=O)C1=CN(Cc2cccc(Br)c2)S(=O)(=O)N(C)C1C (stereo not drawn)	·	40*	41	47	-1	-20
CCC(C)Nc1ccc(NC(C)CC)cc1 (stereo not drawn)	·	3	3	-10	·	40*
C=CCN(c1ccccc1)S(=O)(=O)c1cccc(C(=O)Nc2ccc(N3CCOCC3)cc2)c1	·	?	29	-16	10	43*
CCOC(=O)c1cccc2c1-c1ccccc1/C2=N/O	-10	233*	1	-15	0	·
CCN1C/C(=C/c2ccc(OC)c(O)c2)C(=O)/C(=C/c2ccc(OC)c(O)c2)C1	55*	0	9	-24	-6	0
O=C(c1ccco1)N(CCCn1ccnc1)c1nc2c(F)cccc2s1	·	·	·	·	·	72*
COc1ccccc1OCC(=O)Nc1ccc2c(c1)N(C(=O)c1cccs1)CC2	·	·	·	·	·	4
Cc1ccc(N2CC(C(=O)N3CCC(C(=O)Nc4ccc(Br)cc4)CC3)CC2=O)cc1 (stereo not drawn)	5	1	25	-2	2	6
Cc1ccc(OCc2nc(-c3ccccn3)n[nH]2)cc1	2	-1	-1	-25	-6	109*
O=C(COC(=O)Cc1ccsc1)NNC(=O)c1ccccc1	·	-1	2	-39	2	3
Cc1ccccc1NC(=O)CSc1ncnc2sc(C)c(C)c12	·	·	·	·	·	4
Cn1nc2c(cc1=O)C[C@@H](C(=O)N1CCN(c3cccc(Cl)c3)CC1)CC2	·	·	·	·	·	-6
COc1ccc(-c2csc(NC(=O)CS(=O)(=O)c3ccccc3)n2)cc1	-4	1	6	-9	-1	3
COc1cc(-c2cc(C(=O)N/N=C/c3cccnc3)[nH]n2)ccc1OCc1ccc(C)cc1	·	·	·	·	·	2
O=C(CC12CC3CC(CC(O)(C3)C1)C2)Nc1nc(-c2ccccn2)cs1	·	·	·	·	·	97*
S=C(NCCSCc1ccc(Cl)c(Cl)c1)Nc1ccccc1	1	1	1	-7	8	-13
O=C(COc1c(Cl)cccc1Cl)Nc1ccccc1N1CCCC1	-7	5	54*	-12	8	-15
CC1=CC(=O)C(C(C)C)=C/C1=N/OS(=O)(=O)c1ccccc1	116*	346*	2	-8	-4	·
COC(=O)c1cccc(-n2sc3ccccc3c2=O)c1	·	119*	-11	-24	0	12
CCOC(=O)c1cnc(-n2[nH]c(C)c(Cc3ccccc3)c2=O)[nH]c1=O	9	11	0	-5	-4	84*
CCOC(=O)c1sc2nc(CC(=O)OC)nc(NCCN3CCOCC3)c2c1C	-3	1	8	-25	2	-1
Cc1cc(=O)[nH]c(-n2nc(C)cc2N)n1	·	·	·	·	·	96*
Oc1c(Cl)cc(Cl)c2cccnc12	-2	10	3	-10	-1	83*!
CC(=O)c1ccc(NC(=O)CN2CCN(Cc3nc(-c4cccs4)cs3)CC2)cc1	·	·	·	·	·	-2
SMILES	BJeLR lethal	PfHsp40 yeast	Y pestis TopoI	PrP 5UTR inh	PrPC surface inh	PriA SSB inh
O=C(c1cc(COc2ccc3ncccc3c2)on1)N1CCC(O)CC1	11	0	11	-26	9	-7
COc1ccc(-c2ncnc(C(F)(F)F)c2-c2ccc(Br)cc2)c(O)c1	·	·	·	·	·	12
O=C(N/N=C/c1ccc(-c2cccc([N+](=O)[O-])c2)o1)c1ccc([N+](=O)[O-])cc1	-18	146*	0	-6	-5	·
COc1ccc(-c2ccc(N3CCC(C(=O)Nc4cccc(C(C)=O)c4)CC3)nn2)cc1	·	·	·	·	·	-1
Cc1c(C(=O)Nc2nc(-c3ccccn3)cs2)oc2ccccc12	·	10	27	1	·	69*
Cc1cccc(C(=O)NC(=S)Nc2ccccc2C(F)(F)F)c1	-2	-1	14	-23	11	2
CCCCOc1ccc(C(=O)NCc2cc(-c3ccco3)on2)cc1	·	·	·	·	·	-23
O=c1/c(=C/c2ccc(F)cc2F)sc2nc3ccccc3n12	·	·	·	·	·	40*
OC(c1cc(-c2ccc(Cl)cc2)nc2ccccc12)C1CCCCN1 (stereo not drawn)	126*	-2	-4	-17	-9	3
O=C(COc1ccccc1)Nc1ccncc1	4	44*	-8	-15	3	-4
CC(=NN=C1NC(=O)CC(C(=O)O)S1)c1cccs1 (stereo not drawn)	·	·	·	·	·	-2
COC(C(=O)Nc1ccc(Cl)cc1-c1nc2ccccc2[nH]c1=O)c1ccccc1 (stereo not drawn)	·	·	·	·	·	-2
CC(Oc1ccc(F)cc1)C(=O)Nc1ccccc1N1CCCCC1 (stereo not drawn)	-4	2	65*	-11	4	-5
COc1ccc(C)c2sc(N(CCN(C)C)C(=O)c3ccc4ccccc4c3)nc12	-8	1	3	0	-3	43*!
N#Cc1nccnc1O[C@H]1CCN(C(=O)N2CCOCC2)C1	·	·	·	·	·	-7
O=C(O)c1ccc(-c2sc(Nc3ccccc3)n[n+]2-c2ccc(F)cc2)cc1	-4	-1	-8	-19	·	-1
O=C(NN=C(c1ccccc1)c1ccccn1)c1ccccc1	·	44*	14	11	3	-5
O=C(NCCCn1ccnc1)C(=O)Nc1ccc(Cl)cc1	·	·	·	·	·	-9
O=C(NCCCSc1ccccc1)c1cc(Br)ccc1O	-6	196*	-6	-29	1	-64
COC1(CNC(=O)C(=O)Nc2ccc3c(c2)OCO3)Cc2ccccc2C1	·	·	·	·	·	-4
O=C(CSc1nccn1-c1ccc(F)cc1)NCc1ccc(F)cc1	6	2	-9	-6	-2	6
O=C(CSc1cccc2cccnc12)c1ccc([N+](=O)[O-])cc1	·	·	·	·	·	58*
COc1cc(-c2noc(C)c2C#Cc2ccc(N)cc2)cc(OC)c1OC	23	0	18	65*	12	-1
O=c1c(O)cccc2cc(O)c(O)c(O)c12	-3	627*	-24	8	9	·
O=C1C=CC(=O)N1c1ccc2ccccc2c1	·	766*	22	-13	11	-14
CCOC(=O)N1CCC(Nc2cc(C)nc3c(-c4ccccc4OC)c(C)nn23)CC1	3	1	15	-3	3	104*
CC(OC(=O)COc1ccc(Nc2ccccc2)cc1)C(=O)N(C)c1ccccc1 (stereo not drawn)	-5	1	26	-3	-5	40*
